In all, about 16,000 compounds went through this assay and about 5,100 (32%) were called active. Inconclusive results (about 25%) are left out. Calls come from the whole dose curve; as a rule, active = well fitted curve in the direction sought with a large enough effect; inconclusive = small, poorly fitted or top-dose-only effect, or effect the other way; inactive = no such curve, though single readings can be large or run the other way. The list shows a part of the results.
Molecular target: Cytochrome P450 3A4 (Homo sapiens) (UniProt P08684)
Assay: Cytochrome panel assay with activity outcomes
Conditions: recombinant CYP, pro-luciferin dealkylation, luminescence, p450-cyp3a4; series mostly up to 57.1 µM; activity, negative = inhibition: at the top concentration
% is set by controls: 0 for no effect and ±100 for the full control effect.

Cytochrome P450 3A4 (Homo sapiens), sequence (P08684 whole entry, looked up): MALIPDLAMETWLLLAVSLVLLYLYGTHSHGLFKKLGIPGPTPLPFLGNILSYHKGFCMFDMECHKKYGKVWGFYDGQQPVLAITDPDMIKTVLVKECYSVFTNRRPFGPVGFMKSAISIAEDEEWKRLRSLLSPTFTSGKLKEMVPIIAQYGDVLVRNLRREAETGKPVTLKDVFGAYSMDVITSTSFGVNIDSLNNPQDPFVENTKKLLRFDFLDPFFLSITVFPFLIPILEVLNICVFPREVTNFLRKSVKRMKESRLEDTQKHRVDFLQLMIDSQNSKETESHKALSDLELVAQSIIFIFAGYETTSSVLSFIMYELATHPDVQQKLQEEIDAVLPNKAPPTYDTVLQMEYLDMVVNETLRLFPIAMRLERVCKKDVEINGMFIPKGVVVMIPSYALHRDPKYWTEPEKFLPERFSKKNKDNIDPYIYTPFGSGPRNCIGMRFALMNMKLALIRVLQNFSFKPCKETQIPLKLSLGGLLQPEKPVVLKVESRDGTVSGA

activity, negative = inhibition, inactive:
Cc1cc(NC(=O)c2ccc(S(=O)(=O)N(C)C)cc2)n(-c2ccccn2)n1 8.07%
CCNc1nc(NCC)nc(N(C)N)n1 -10.2%
Cc1ncn(-c2ccccc2O)c1C -10.7% [at 11.4 µM]
CN(C)Cc1ccc(-c2cc3onc(-c4ccccc4)c3c(=O)n2C)cc1 8.36% [at 11.4 µM]
O=C(O)CNC(=O)[C@@H](CS)Cc1ccccc1 0.949%
CC(=O)N1CCC2(CC1)CCN(c1ccccn1)CC2 -3.11%
CCCCOc1ccccc1N -7.64%
CC(=O)NCCNc1ncnc2ccc(-c3ccc(C(=O)N(C)C)cc3)cc12 -20%
O=c1cnc2cnc(Oc3ccccc3)nc2n1CCc1ccccc1 -22.3%
Cc1cc(OCC(F)(F)C(F)(F)C(F)(F)C(F)(F)C(F)(F)C(F)F)nc(N)n1 -27.6%
O=[N+]([O-])c1ccc(N2CCCC2)cc1N1CCCC1 -24.1%
Nc1ccc(-c2ccc(Nc3cc(S(=O)(=O)O)c(N)c4c3C(=O)c3ccccc3C4=O)cc2)c(S(=O)(=O)O)c1 -1.65% [at 11.4 µM]
COc1ccc(-n2c(=O)c(-c3cccs3)nc3cncnc32)cc1 -28.3%
COCCN1C(=O)c2ccccc2C(C(=O)Nc2ccc3c(c2)OCCO3)C1c1ccc(F)cc1 (centres undefined) -22.8% [at 2.29 µM]
O=C(O)Cc1c[nH]c2ccc(O)cc12 -10.9%
CC(C)(C)Nc1nc(N2CCCC2)nc(N2CCCC2)n1 11.3% [at 2.29 µM]
CC1=c2c(oc3cc(O)c(Nc4c(C)cc(O)cc4O)c(C)c23)=CC(=O)C1=Nc1c(C)cc(O)cc1O -19.4% [at 11.4 µM]
CCN(CC)S(=O)(=O)c1cc(C(=O)OC)ccc1Cl 9.82%
CCOc1ccc(NC(=O)c2nnn(CC(=O)Nc3ccccc3OC)c2N)cc1 10.2%
C[C@@H](N)C(=O)O -4.94%
O=C(Cc1ccccc1)N/N=C\c1ccc(Br)o1 -20.2%
Fc1ccc(-c2ccnc3nc(N4CCOCC4)nn23)cc1 -27.2%
OC[C@H](S)CS -9.69% [at 11.4 µM]
CCn1ccc(C(=O)Oc2ccc(Cl)cc2)n1 -12.6%
Cc1ccc(CS(=O)(=O)CCC(=O)NCCCN2CCCC2=O)cc1 1.96%
Cc1nc2ccccc2nc(C)c1=NO -12.4%
C=CCSc1nc2ccccc2c(=O)n1Cc1ccco1 -25.8% [at 11.4 µM]
COc1ccccc1CN1CCCC2(CCN(S(C)(=O)=O)CC2)C1 -21.3%
O=S(=O)(c1ccccc1)N1CN2CN(C1)CN(S(=O)(=O)c1ccccc1)C2 -1.65% [at 11.4 µM]
CS(=O)(=O)N1CCN(c2c(Cl)cccc2[N+](=O)[O-])CC1 15.1%
O=C(Nc1ccc(Cl)cc1)OCc1cc(-c2ccccc2)on1 -7.05%
COc1ccc(NC(=O)c2ccc3c(=O)n(Cc4ccco4)c(=S)[nH]c3c2)c(OC)c1 -27%
CCOC(=O)/C(C#N)=C1/C=CN(C)C=N1 27.7%
c1ccc([C@H](CCN2CCCC2)c2ccccn2)cc1 -2.32% [at 11.4 µM]
Fc1ccc(-c2cnc(-c3cccs3)o2)cc1 0.322%
CCN(CC)CCOC(=O)c1c(C)n(C)c2ccc(OC)cc12 -23.9%
Cc1ccc(NC(=O)CCC(=O)NNC(=O)c2ccco2)cc1C -4.43% [at 2.29 µM]
O=C(NCC1COc2ccccc2O1)C1C2C=CC3(CN(Cc4cccs4)C(=O)C13)O2 (centres undefined) -13.1% [at 2.29 µM]
CCOC(=O)CN(C(=O)CCC(=O)Nc1cc(C)on1)C(C(=O)NC1CCCC1)c1cccnc1 (centres undefined) -13% [at 2.29 µM]
CC(C)NC(=O)N1CC2(CCN(C(=O)c3cc(C(F)(F)F)cc(C(F)(F)F)c3)CC2)C1 -10.5%
COC(=O)c1[nH]c2cccc(OC)c2c1NC(=O)CN(C)CC1OCCO1 -7.49%
COC(=O)/C=C\c1cc(O)ccc1O -17%
Clc1ccccc1-c1ccc2ncnc(NC3CCNCC3)c2c1 -21.5%
CCOC(=O)N1CCN(C(=O)CCn2nc(-c3ccccc3)ccc2=O)CC1 11.8%
CNc1ccnc(-c2ccccc2CN(C)C)n1 -20.8%
CN(Cc1cc2ccccc2[nH]c1=O)S(C)(=O)=O 5.8% [at 11.4 µM]
O=C(O)[C@H](CCc1ccccn1)c1ccccc1 0.483% [at 11.4 µM]
CN(C)CC(O)COc1cccc(OCC(O)CN(C)C)c1 (centres undefined) -0.983%
CCOc1ccc(NC(=O)c2ccc(Br)o2)c([N+](=O)[O-])c1 0.495% [at 2.29 µM]
Cc1cccc(NC(=O)c2cc(N3C(=O)CCC3=O)ccc2Cl)n1 -1.39%
CCCCCC/C(C)=C1/SC(=S)NC1=O -11.2% [at 2.29 µM]
O=C(O)[C@@H](Cc1c[nH]c2ccccc12)C(=O)NO -15.9% [at 11.4 µM]
O=C1C=C[C@@H](O)[C@H]2[C@@H]3C(=O)N(c4cccc(Oc5ccccc5)c4)C(=O)[C@@H]3CC[C@H]12 -11.6% [at 11.4 µM]

AC50, inactive:
Cc1cccc(CN(C)CCc2ccccn2)c1
O=C(Nc1ccccc1)N1CC2(CCN(C(=O)c3cnccn3)CC2)C1
CCOC(=O)[C@H](CCc1ccccc1)N[C@@H](C)C(=O)N1CCC[C@H]1C(=O)O

AC50, active:
COCCn1c(=O)c(-c2cc(F)cc(F)c2)nc2cnc(Oc3cccc(Cl)c3)nc21 10 µM
COc1cc(/C=C(/NC(=O)c2ccccc2)C(=O)Nc2ccccc2)c([N+](=O)[O-])cc1OC 0.794 µM
COc1ccc2[nH]cc(CCNc3ccnc(-c4ccccc4C)n3)c2c1 3.16 µM
CC(=O)Oc1ccc2ccccc2c1C(NC(=O)Cc1ccccc1)c1ccc(Cl)cc1 (centres undefined) 8.91 µM
CCOc1cc(/C=C2\N=C(C)OC2=O)cc(Br)c1OCC(=O)OC 10 µM
CNc1ncnc2ccc(-c3cccc(NS(C)(=O)=O)c3)cc12 12.6 µM
CCCN1CC=C2C(C#N)=C(N)C(C#N)(C#N)C(c3cc(OC)ccc3OC)C2C1 (centres undefined) 2 µM
COc1cccc(-c2[nH]nc3c2C(c2ccsc2)C(C#N)=C(N)O3)c1 (centres undefined) 7.08 µM
N[C@H](C(=O)O)c1cc(O)cc(O)c1 12.6 µM
N#Cc1cccc(-c2nccc(NCc3cccs3)n2)c1 10 µM
CC12c3ccccc3C(c3ccccc31)C1C(=O)N(Cc3cccnc3)C(=O)C12 (centres undefined) 1.58 µM
CCCCC1(C)Nc2ccccc2-c2nc3ccccc3n21 (centres undefined) 7.08 µM
C[C@@H](C(=O)NCc1ccc(S(C)(=O)=O)cc1)[C@@H]1C[C@@]1(C)[C@@H](NC(=O)OCc1ccccc1)c1ccccc1 1 µM
CCOc1ccc(NC(=O)CN2CCN(S(=O)(=O)c3ccc(Cl)cc3)CC2)cc1 14.1 µM
COc1ccc(C2C(C#N)=C(N)N(Nc3ccccc3)C3=C2C(=O)CC(C)(C)C3)cc1C (centres undefined) 2 µM
CO[C@H]1COC(=O)[C@H](C)NC(=O)C/C=C\[C@@H](C)[C@@H](NS(=O)(=O)c2ccc(C)cc2)COC(=O)C/C=C\[C@@H]1C 3.98 µM
Cc1cc(C)c(NC(=O)CS(=O)CC(=O)NCCCc2ccccc2)c(C)c1 (centres undefined) 3.55 µM
O=[N+]([O-])c1cc(C(F)(F)F)ccc1NCCCCNS(=O)(=O)c1ccc2ccccc2c1 14.1 µM
COc1ccc(OCc2nnc(SCC(=O)N3c4ccccc4Sc4ccc(Cl)cc43)o2)cc1 3.55 µM
COc1cccc(-c2nc(N(C)Cc3ccco3)c3ccccc3n2)c1 10 µM
Cc1cc2cc(C)c3nnc(SCC(=O)NCc4ccc5c(c4)OCO5)n3c2cc1C 0.562 µM
CCOc1ccc(CCNC(=O)C2CCN(S(=O)(=O)CC)CC2)cc1OCC 7.08 µM
COCCn1c(=O)c(-c2cn(C)c3ccccc23)nc2cnc(Oc3ccccc3)nc21 3.16 µM
CC1CCCC(C)N1C(=O)c1ccccc1Nc1ccc(SC(F)F)cc1 (centres undefined) 10 µM
CC(/C=N/n1c(-c2cccnc2)n[nH]c1=S)=C\c1ccccc1 2 µM
COc1ccc2[nH]cc(CCNc3ncnc4ccc(-c5ccc6c(c5)OCO6)cc34)c2c1 2 µM
CN(Cc1ccco1)c1ncncc1-c1ccc2c(c1)OCO2 1.26 µM
CCN1C(=O)/C(=C2\SC(N3CCCCC3)=NC2=O)c2ccccc21 14.1 µM
COC(=O)C1(C)C=C2C(=C(c3ccccc3)C(=O)C2C)CN1 (centres undefined) 10 µM
CCOc1c(OC(C)=O)ccc(/C=C/c2ccc3cccc(OC(C)=O)c3n2)c1[N+](=O)[O-] 10 µM
Cc1ccc(S(=O)(=O)N2CCN(C(=O)c3ccccc3)C2C(C)C)cc1 (centres undefined) 2 µM
O=C(CCl)Nc1ccc(Oc2cnc3ccccc3n2)cc1 14.1 µM
CCc1ccc(CSc2nccn2-c2ccccc2)cc1 14.1 µM
FC(F)(F)c1ccccc1-c1nc(NC2CC2)c2ccccc2n1 3.16 µM
CC(C)N(C(=O)CSc1nc2ccccc2n1-c1ccccc1)C(C)C 7.94 µM
Cc1ccccc1CSc1nsc(N)n1 25.1 µM
CCn1c(-c2nonc2NC(=O)c2ccccc2)nc2ccccc21 3.16 µM
C=CC[C@@H]1C=C[C@@H](O/N=C\[C@@H](OC)[C@H](C)/C=C\CC(=O)OC)[C@@H](CO)O1 3.16 µM
CCC(C)(C)n1nnnc1C(c1cc2cc3c(cc2[nH]c1=O)OCO3)N1CCCCC1 (centres undefined) 1.58 µM
COc1ccccc1CNc1ccnc(-c2ccc(N(C)C)cc2)n1 7.94 µM
COCCn1c(=O)c(-c2ccccc2)nc2cnc(Nc3ccccc3)nc21 12.6 µM
N#Cc1cccc(-c2nc(NCc3cccnc3)c3ccccc3n2)c1 5.01 µM
C/C(=N\NC(=S)Nc1cccc(C)c1)c1ccccc1 8.91 µM

Reference: PubChem BioAssay AID1851 (National Center for Advancing Translational Sciences (NCATS), 2009)
